Screening results as filed in PubChem BioAssay.
Shown are actives, neighbours in structure and some others; about 4.1% of the full set was active somewhere.
hcDAF-12 act: activators of H. contortus DAF-12 nuclear receptor; HEK293 hcDAF-12 lit1-tk-luc reporter, luminescence; 0% DMSO, 100% Δ7-dafachronic acid; activation, % at 6.8 µM; actives 1.4% (n = 370,000); AID 652067;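 active = activation above the mean of all tested compounds plus 3 SD, cut at about 5.5% in these data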;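 note: 100% = response to 3 µM Δ7-dafachronic acid high control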
hgDAF-12 ag: agonists of H. glycines DAF-12 nuclear receptor | HEK293 GAL4-hgDAF12 UAS-luciferase reporter, agonist luminescence; normalized to butyrate control | activation, % at 6.8 µM | AID 687014 | actives 1.8% (n = 370,000);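 active = activation above a cutoff set at the mean of all screened compounds plus 3 SD, cut at about 10% in these data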;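 note: 0% = DMSO wells and 100% = sodium butyrate wells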
DAX1 inh-1: inhibitors of human orphan nuclear receptor DAX1 (NR0B1) | inhibition, % at 6.75 µM | AID 504766 | actives 0.99% (n = 340,000) | P51843 | HEK293 Gal4-DAX1 luciferase reporter, luminescence;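 active = inhibition above the mean over all tested compounds plus 3 SD, cut at about 4.2% in these data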;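 note: 0% = DAX1-transfected cells with DMSO and 100% = empty-vector control cells with DMSO; inhibition shows as a rise in luminescence from relieved DAX1 repression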
Target sequence (P51843 207-470 limits assumed): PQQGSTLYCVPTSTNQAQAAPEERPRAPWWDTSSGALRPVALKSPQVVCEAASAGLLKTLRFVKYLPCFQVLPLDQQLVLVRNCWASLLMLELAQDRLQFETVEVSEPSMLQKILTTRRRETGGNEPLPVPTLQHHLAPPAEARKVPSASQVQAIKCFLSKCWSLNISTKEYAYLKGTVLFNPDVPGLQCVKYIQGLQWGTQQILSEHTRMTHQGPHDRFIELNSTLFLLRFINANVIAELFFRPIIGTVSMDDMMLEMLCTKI
DAX1 inh-2: blocks DAX1 repression of SF-1 activated StAR promoter | HEK293T StAR-luciferase reporter, SF-1/DAX-1 repression relief | inhibition, % at 6.8 µM | actives 1.1% (n = 370,000) | AID 652010;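 active = inhibition above the mean over all tested compounds plus 3 SD, cut at about 3.6% in these data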;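 note: 0% = DAX-1 cells with DMSO and 100% = cells lacking DAX-1 with DMSO; higher inhibition means more luminescence from relief of DAX-1 repression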
ssDAF12 agonist: activates DAF-12 receptor from parasite S. stercoralis; actives 1% (n = 370,000); AID 652126; activation, % at 6.8 µM; HEK293 ssDAF-12/GRIP1 lit1-tk-luc reporter, luminescence; % of 3 µM dafachronic acid response;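 active = activation above the mean over all tested compounds plus 3 SD, cut at about 0.9% in these data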;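 note: 0% = DMSO-only wells and 100% = 3 µM delta7-dafachronic acid wells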
LXR ag: LXR-beta agonism as hcDAF-12 counter-screen. shares compounds with hcDAF-12 act. 3,400 tested, under 10 active. activation, % at 6.8 µM. HEK293 Gal4-LXR tk-luc reporter, luminescence, 24 h; normalized: DMSO 0%, positive control 100%;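 active = mean percent activation of the reporter above a cutoff set as the average over tested compounds plus their standard deviation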
hcDAF12 conf: hcDAF-12 agonism, confirmation assay; actives 61% (n = 3,400); HEK293 hcDAF-12 lit1-tk-luc reporter, luminescence; % of Δ7-dafachronic acid response; activation, % at 6.8 µM; shares compounds with hcDAF-12 act;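 active = mean activation across triplicate tests above the threshold derived from the earlier primary screen, cut at about 5.5% in these data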;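 note: 0% = DMSO only wells and 100% = 3 µM Δ7-dafachronic acid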
Active calls of the source: *; . = no result given.

SMILES	hcDAF-12 act	hgDAF-12 ag	DAX1 inh-1	DAX1 inh-2	ssDAF12 agonist	LXR ag	hcDAF12 conf
COc1ccc(C2C(C(=O)Nc3c(C)cccc3C)CCC(=O)N2c2ccc(OC)cc2)cc1 (stereo unspecified)	0.1	-2.0	.	-0.9	-0.5	.	.
CN(c1ccccc1)S(=O)(=O)c1ccc(C(=O)NCC(c2ccco2)N2CCCCC2)cc1 (stereo unspecified)	-0.1	-2.1	-0.2	0.9	-1.8	.	.
Cc1nc2ccc(S(=O)(=O)NCC(=O)N(C)Cc3ccccc3F)cc2s1	-2.7	-2.5	.	-1.1	-0.9	.	.
O=C(Nc1cccc2cccnc12)c1cccc([N+](=O)[O-])c1	0.1	4.0	1.2	-0.4	-0.9	.	.
O=S1(=O)c2ccc(Br)cc2OC[C@@H](c2ccccc2)N1Cc1cn(Cc2ccccc2)nn1	-0.6	2.7	.	-0.8	-1.2	.	.
Cc1ccc2cn[nH]c2c1N	6.9*	3.2	-0.3	-0.6	0.7	-0.2	4.1
CC(=O)c1c(C)nc(Nc2nc3ccccc3s2)nc1C	11.3*	8.7	.	0.6	1.6*	1.6	13.1*
COc1ccc(-n2nc(C(=O)NCC(=O)NCc3ccc(F)cc3)c3ccccc3c2=O)cc1	-2.8	-1.5	-0.2	-0.5	-1.0	.	.
O=C(Nc1nc2cc3c(cc2s1)OCCO3)c1ccncc1	0.3	8.3	3.0	3.4	-1.2	.	.
O=C(N/N=C/c1ccccc1)C(O)c1ccccc1 (stereo unspecified)	6.7*	0.5	-0.2	-0.1	0.2	0.0	5.6*
Cc1nc2ccc(Br)cn2c1C(=O)N/N=C\c1ccc(C(C)C)cc1	-0.6	1.2	2.0	-0.2	-1.4	.	.
c1ccc(-c2nnc3sc(-c4ccncc4)nn23)cc1	-1.6	5.9	0.0	-1.4	-1.9	.	.
Cn1c(NC(=O)C[n+]2cc(-c3ccccc3)n3c2CCC3)cc(=O)n(C)c1=O	7.1*	2.2	-0.8	0.3	-1.0	-0.3	0.3
O=C(NC1CC1)c1cc(-c2ccccn2)nc2ccccc12	0.7	0.6	0.1	-0.2	-0.9	.	.
CC(=O)Oc1c(Br)cc(N(C(C)=O)S(=O)(=O)c2ccccc2)c2ccccc12	12.4*	-0.2	-0.9	-1.7	0.5	-0.2	1.8
CC1=NN(c2ccccc2)C(=O)/C1=C/c1ccc[nH]1	7.6*	9.3	0.2	0.6	1.1*	0.3	8.8*
Cc1ccc(-n2c(CNc3cccc(Cl)c3)n[nH]c2=S)cc1	-1.0	-4.9	0.1	-0.1	-1.6	.	.
CCOC(=O)[C@]12CCC=C1N(Cc1cccc3ccccc13)C(=O)[C@H](CC(=O)N1CCN(C(=O)C3CC3)CC1)C2	-0.6	-1.0	.	-1.1	-0.9	.	.
COc1cccc(-n2c(SCC(=O)N3CCCCC3)nc3c([nH]c4ccccc43)c2=O)c1	7.0*	2.3	-0.2	1.3	0.2	-0.2	3.9
Cc1ccc(C(=O)c2c3ccc(C(F)(F)F)cc3[n+]([O-])n2CCC(N)=O)cc1	7.8*	0.9	1.0	-0.1	-0.2	-0.2	1.9
CCOc1ccc(N=NC2C(=O)N(C(N)=S)N=C2C)cc1 (stereo unspecified)	6.6*	8.4	3.9	3.1	0.9*	0.8	4.8
O=[N+]([O-])c1cccc2ccc(/C=C/c3ccc(F)cc3)nc12	8.5*	14.2*	0.5	-0.1	0.4	0.3	6.0*
CC(C)(C)c1ccc(C(=O)NCCc2ccccc2)cc1	6.6*	11.4*	-1.0	2.6	0.7	2.1	11.7*
O=C(Nc1ccc2ccccc2c1)NC1CCCCN(Cc2ccc(Cl)cc2)C1=O (stereo unspecified)	9.2*	6.1	.	-1.0	2.9*	-0.2	0.0
COc1ccc(C=Nn2c(-c3ccccc3F)n[nH]c2=S)cc1OCc1ccccc1	-4.0	-10.6	.	-3.5	-1.5	.	.
SMILES	hcDAF-12 act	hgDAF-12 ag	DAX1 inh-1	DAX1 inh-2	ssDAF12 agonist	LXR ag	hcDAF12 conf
CCc1ccc2oc(-c3cc(N)ccc3O)nc2c1	8.3*	8.5	-1.6	2.3	0.1	0.8	7.7*
CCCOc1ccc(-c2csc(N)n2)cc1[N+](=O)[O-]	0.9	5.7	1.6	0.4	-1.4	.	.
O=c1cccc2n1Cc1cc3ccccc3nc1-2	13.6*	9.9	3.2	1.8	-0.2	1.2	9.7*
CCCC(=O)Nc1c2c(nn1-c1cccc(C)c1C)CS(=O)(=O)C2	8.1*	3.3	-0.8	0.8	0.1	0.1	5.0
COc1cccc(C(=O)Nc2ccc(NC(=O)C3C4C=CC(C4)C3C(=O)O)cc2)c1 (stereo unspecified)	12.3*	10.5*	0.3	2.6	1.0*	0.0	2.8
CS(=O)(=O)N1N=C(c2cccs2)CC1c1ccccc1 (stereo unspecified)	0.2	1.8	-1.9	0.0	-1.7	.	.
CCN=C1NN=C(c2ccc(C)cc2)CS1	1.9	8.4	0.2	1.2	-0.5	.	.
O=C(N/N=C/c1ccc(F)cc1)c1ccc(Br)cc1	-2.0	2.3	1.2	-0.2	-1.6	.	.
CCCC1CCC2(CCC(=O)N2CCSc2ccccc2)CC1 (stereo unspecified)	2.8	0.2	.	-0.5	-0.9	.	.
CC(=O)N1N=C(c2ccccc2O)OC1(C)CC(=O)Nc1ccccc1 (stereo unspecified)	6.8*	-1.2	3.5	-0.4	-0.2	-0.3	3.9
Cc1cc(C(=O)CN2C(=O)NC3(CCCCCC3)C2=O)c(C)n1C	0.0	4.4	0.3	1.6	-0.8	.	.
Clc1ccccc1OCc1nc(-c2ccc(Br)o2)no1	6.7*	2.5	-0.1	1.4	-0.5	-0.1	3.0
O=C1/C(=C/Nc2cccc([N+](=O)[O-])c2)CCc2ccccc21	8.1*	15.8*	3.6	2.5	0.2	1.3	5.8*
Cc1nc(NC(=O)c2ccc(F)cc2)nc2cc3c(cc12)OCO3	-0.6	2.1	2.6	0.5	-1.5	.	.
CCN(CC)CCn1c(=N)n(CC(=O)c2ccc(C)cc2)c2ccccc21	8.2*	4.7	3.4	1.4	1.2*	0.1	5.1
O=C(Nc1ccc([N+](=O)[O-])cc1)N1CCc2ccccc2C1	-1.7	-2.0	0.0	-0.7	-1.8	.	.
CCc1ccc(C2c3[nH]c4ccccc4c3CCN2C(=O)CN2CCN(CC)CC2)cc1 (stereo unspecified)	8.5*	0.2	-0.9	0.5	0.5	-0.3	3.5
CCCCCN1CCCCC(NC(=O)c2ccc(F)c(F)c2)C1=O (stereo unspecified)	0.2	-1.2	.	0.8	-1.9	.	.
O=C1CCCC2=C1Sc1ccccc1N2	7.8*	-0.6	.	-0.2	-1.1	-0.2	4.4
